Compound activity: PubChem BioAssay, National Center for Advancing Translational Sciences (NCATS)
In the library only some 12% were active in any assay of this set; here they are far more common.
HP1b binding inh: HP1-beta chromodomain-methylated histone interaction inhibition; 0.56% of 390,000 active; Potency, µM (doses to about 114 µM), most hits filed as inhibitors; AlphaScreen HP1-beta / biotin-H3K9me3 peptide binding; P83916; AID 540317; further: nearly all actives have a fitted effect of over 70% in size
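HP1-beta protein (50 nM final) preincubated 30 min at room temperature with biotinylated H3(1-18)K9me3 peptide (50 nM) in PBS pH 7.4, 0.01% Tween-20, then compound added for 30 min. AlphaScreen streptavidin donor/nickel chelate acceptor beads (10 ug/mL final), 30 min dark, luminescence read.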
Sfp inh: blocks B. subtilis Sfp PPTase activity. Q9F4F7. Biochemical Sfp PPTase activity, qHTS. Potency, µM, most hits filed as inhibitors. 3.5% of 310,000 active;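 further: the enzyme is Sfp with the accession as filed and its product quenches rhodamine fluorescence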
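After 15 min at room temperature with compound, 15 nM Sfp received 5 uM rhodamine-CoA plus 12.5 uM BHQ-2-ybbR (50 mM Hepes pH 7.6, 10 mM MgCl2). Rate came from the fluorescence difference over 30 min, ex 525/em 598 nm.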
BAZ2B block: blocks human BAZ2B | 4.4% of 360,000 active | AlphaScreen BAZ2B-H3K14Ac peptide displacement | Q9UIF8 | Potency, µM (titrated, usually from 114 µM), usual class: inhibitors; further: nearly all actives have a fitted effect of over 60% in size
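In this displacement format the biotinylated H3(5-23) peptide acetylated at Lys14 serves as ligand at 50 nM, with BAZ2B at 50 nM in PBS pH 7.4 containing 0.01% Tween-20. Donor and acceptor beads are 10 ug/mL final.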
G9a block: G9a (human) methyltransferase inhibition. AID 504332. G9a H3K9 monomethylation, AlphaScreen, 2 h. Q96KQ7. Potency, µM (titrated, usually from 102 µM), hits mostly inhibitors. 8.8% of 350,000 active; further: nearly all actives have a fitted effect of over 75% in size
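AlphaScreen read-out: biotin-H3K9 peptide (500 nM) methylation by 20 nM enzyme with 20 uM SAM, 2 h at room temperature after 15 min compound preincubation; anti-monomethyl H3K9 antibody plus donor/acceptor beads, 10 min dark.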
PLK1 PBD block: blocks phosphopeptide binding to human PLK1 polo-box domain; P53350; Plk1 PBD binding of FITC phosphopeptide, fluorescence polarization; 2.8% of 360,000 active; AID 720504; Potency, µM, actives largely listed as inhibitors; further: series mostly up to about 57 µM; nearly all actives have a fitted effect of over 65% in size
JMJD2A Tudor inh: inhibitors of human JMJD2A Tudor domain; O75164; AlphaScreen JMJD2A-Tudor / H3K4me3 peptide binding; Potency, µM (series often up to 114 µM), usual class: inhibitors; 4.4% of 390,000 active; further: nearly all actives have a fitted effect of over 50% in size
Numbers stand for hits; - = inactive; ? = inconclusive; . = no result given; [ ] = remark or other dose. The call rests on the fitted dose curve; in most records, active means well fitted curve in the direction sought with a large enough effect; inconclusive means small, poorly fitted or top-dose-only effect, or another doubt; inactive means no such curve, though single readings can be large; an effect the other way counts as inactive or inconclusive.

SMILES | HP1b binding inh | Sfp inh | BAZ2B block | G9a block | PLK1 PBD block | JMJD2A Tudor inh
COC(=O)NC(CCc1ccccc1)C(C(=O)OC)C(=O)OC (stereo not given) | . | - | . | . | . | .
CCOC(=O)c1cc(C)nc(SC)c1C#N | - | 79µM | - | 50µM | - | -
CC(C)N(C(=O)CSc1nc2ccc(Cl)cc2[nH]1)c1ccccc1 | - | . | - | ? | . | -
O=C1/C(=C/c2ccncc2)SC(=S)N1Nc1ccccc1 | ? | ? | ? | 32µM | 5.3µM | ?
COc1cc(/C=C2/C(=O)NN(c3ccc(Cl)c(Cl)c3)C2=O)cc([N+](=O)[O-])c1O | ? | - | 39.8µM | 17.8µM | 11.9µM | 15.8µM
CC(=O)Nc1ccc(C2NC(C(=O)O)CCC2C)cc1 (stereo not given) | . | - | . | . | . | .
Nc1ccc2nn(-c3ccc(F)cc3)nc2c1 | - | - | - | - | - | -
CC(C)CC(=O)NC(=S)Nc1ccc(CN2CCOCC2)cc1 | - | - | - | . | - | -
COC(=O)C/C=C\[C@@H](C)[C@@H](/C=N\OC[C@@H]1O[C@H](c2ccccc2)C=C[C@@H]1Oc1ccc(OC)cc1)NS(=O)(=O)c1ccc(C)cc1 | . | - | . | . | . | .
S=c1[nH]nc(COc2ccc(Cl)cc2)o1 | - | ? | - | 4µM | ? | 79µM
Cc1cccc(CN2C(=O)/C(=C\c3ccc(C(=O)NCCCN4CCN(C)CC4)cc3)Oc3ccccc32)c1 | . | 50µM | - | ? | . | .
O=C(NC12CC3CC(CC(C3)C1)C2)c1cc(F)c(F)c(F)c1F | - | - | - | - | - | -
COc1ccccc1NC(=O)CCN1CCN(C)CC1 | - | - | - | 50µM | - | -
COCC(C)NC(=O)NC(=O)c1ccc(Cl)cc1 (stereo not given) | - | - | - | - | - | -
CC(=O)n1nc(-c2ccco2)nc1N | - | - | - | - | - | -
NC(=O)C1(N2CCCCC2)CCN(C(=S)Nc2ccc(S(N)(=O)=O)cc2)CC1 | - | 3.98µM | - | . | 10.6µM | -
O=C(COc1ccc(/C=N/NS(=O)(=O)c2ccccc2)cc1)N1CCOCC1 | - | - | - | 39.8µM | - | -
COC(=O)C1CCN(C(=O)COC(=O)CNS(=O)(=O)c2ccc(SC)c([N+](=O)[O-])c2)CC1 | - | . | - | -[0.501 µM] | - | -
COc1ccc(Br)cc1/C=N/NC(=O)c1ccc(COc2ccc3c(c2)CCC3)o1 | - | - | - | - | ? | -[11.4 µM]
Cc1ccc(-c2csc(N3CCN(CCCn4c(C(F)(F)F)nc5ccccc54)CC3)n2)cc1 | - | - | - | 44.7µM | - | -
NC(=O)c1c(NC(NC(=O)c2ccco2)C(=O)c2ccc(Cl)cc2)sc2c1CCCC2 (stereo not given) | - | 56µM | ? | 25µM | ? | ?
O=C(Cn1cncn1)N/N=C/c1ccccc1O | - | - | 79.4µM | . | - | 56.2µM
N#C/C(=C\c1c(Oc2ccc(Br)cc2)nc2ccccn2c1=O)c1nc2ccccc2s1 | - | . | - | 2.8µM | . | -
C=C(C)CSc1cc(C)c(C#N)c2nc3ccccc3n12 | - | 32µM | - | 1.4µM | 27µM | -
CCOc1ccc(CCNC(=O)CCc2c(C)nc3c(-c4ccccc4)c(C)nn3c2C)cc1OCC | - | . | - | - | . | -
SMILES | HP1b binding inh | Sfp inh | BAZ2B block | G9a block | PLK1 PBD block | JMJD2A Tudor inh
O=C1C(=O)N(c2ccccn2)C(c2ccc(F)cc2)/C1=C(/O)c1ccc(Br)cc1 (stereo not given) | - | - | - | -[0.501 µM] | - | -
CCOC(=O)c1cc2sc(C)cc2n1CCCN1C(=O)c2ccccc2C1=O | - | - | - | - | - | -
CCN(CC)c1ccc(-c2n[nH]c(=S)n2-c2ccccc2)cc1 | - | - | - | 1.4µM | - | 20µM
CN(C)c1ccc(/C=N/N2C(=S)SC(C)(C)C2N(O)C(=O)Nc2ccc([N+](=O)[O-])cc2)cc1 (stereo not given) | ? | - | ? | -[12.7 µM] | 26.7µM | 56.2µM
C=CSc1sc(Cl)c(N2CCOCC2)c1[N+](=O)[O-] | 50µM | ? | 14µM | - | - | 50µM
COC(=O)Nc1sc(C(=O)N(C)C)c(C)c1C(=O)OC | - | - | - | -[0.0925 µM] | - | -
Cc1ccc(NC(=O)CCCn2c(=O)c3cccn3c3cccnc32)c(C)c1 | - | . | - | - | . | -
CCOC(=O)c1c(Nc2ccc(C)cc2)nnc(-c2ccccc2)c1-c1ccccc1 | - | . | ? | 2.2µM | . | ?
CC(C)C[C@@H](CN1CCCC1CN1C(=S)NC[C@@H]1Cc1ccc(O)cc1)N1C[C@H](Cc2ccc(O)cc2)N(CC2CCCCC2)C1=S (stereo not given in full) | - | . | . | . | 18.9µM | 39.8µM
CC(NCC(=O)NCCc1ccc(S(N)(=O)=O)cc1)c1ccc(F)cc1 (stereo not given) | - | - | - | . | - | -
O=C1ON=C(c2ccc(Cl)c([N+](=O)[O-])c2)/C1=C/c1cccc([N+](=O)[O-])c1O | - | . | - | ? | - | 20µM
COC(=O)C/C=C/[C@@H](C)[C@@H](Cc1ccccc1Br)OC | . | - | . | . | . | .
O=C(Oc1cccc(NC2=NS(=O)(=O)c3ccccc32)c1)c1cccnc1 | - | - | - | . | - | -
CCC(C)n1c(=N)c(C(=O)NCc2ccco2)cc2c(=O)n3cc(C)ccc3nc21 (stereo not given) | - | . | - | - | . | -
Cc1ccc(S(=O)(=O)CC#CCOC(=O)c2ccc([N+](=O)[O-])cc2)cc1 | . | 50.1µM | ? | ? | . | .
Cc1cnc(NC(=O)c2ccncc2)s1 | - | - | - | 50µM | - | -
C(=N\Nc1nc2ccccc2[nH]1)/c1c[nH]c2ccccc12 | ? | ? | 44.7µM | - | - | 44.7µM
COc1ccccc1C(=O)N1CCCCC1CCN1CCOCC1 (stereo not given) | - | . | - | - | . | -
COCCn1c(-c2ccccc2)cnc1SCC(=O)Nc1cccc2ccccc12 | ? | - | 45µM | 32µM | - | 50µM
Nc1ccc2nc(-c3cccc(-c4nc5ccc(N)cc5[nH]4)n3)[nH]c2c1 | ? | 32µM | 25µM | 11µM | - | 45µM
COc1ccc(C2Nc3ccccc3C(=O)N2Cc2ccccc2)cc1COc1ccc(Cl)cc1 (stereo not given) | . | . | . | . | . | -
CC(C)c1ccc2oc(=O)cc(CN3CCN(c4ccc(F)cc4)CC3)c2c1 | - | - | - | 50µM | - | -
CCOC(=O)N1CCc2c(sc3c2C(=O)NC(c2ccc(C(=O)OC)cc2)N3)C1 (stereo not given) | - | . | - | - | . | -
CCc1ccc(CN2CCCC(CNC(=O)c3cccc(OC)c3OC)C2)cc1 (stereo not given) | - | - | - | -[0.501 µM] | - | -
O=[N+]([O-])C(=C1SCCS1)C(=C(Cl)Cl)N1CCCCC1 | 25µM | - | 7.9µM | 6.3µM | - | 35µM
c1ccc(C2=NNC(=NCc3ccc4c(c3)OCO4)SC2)cc1 | - | - | - | 39.8µM | ? | -
CC(=O)Nc1ccc(NC(=O)CSc2nnc(NC(=O)c3ccc(Br)o3)s2)cc1 | - | - | ? | 16µM | ? | -
CCCCNS(=O)(=O)c1ccc2nc(SCC(=O)c3ccc(C#N)cc3)[nH]c2c1 | - | - | - | 31.6µM | - | -
Cc1occc(=O)c1OC(=O)Nc1ccccc1 | - | - | ? | ? | - | 20µM
